Bioassay records as filed in PubChem.
An excerpt weighted towards active compounds, which were near 5.7% of everything screened.
KB-V1 cytotox: kills drug-selected multidrug resistant KB-V1 cells. KB-V1 MDR cells viability, CellTiter-Glo, 72 h. Potency, µM (titrated, usually from 46.1 µM), usual class: cytotoxic. hit rate 3.4% among 400,000. AID 1347076; also: nearly all actives have a fitted effect of over 60% in size
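Cytotoxicity toward P-gp-expressing KB-V1 cells was determined as loss of CellTiter-Glo luminescence after 72 h at 37 degrees C. Compounds were tested in quantitative HTS format across a concentration range, with curves fitted to normalized data.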
Nrf2 inh: inhibitors of Nrf2 signaling; A549 ARE-Fluc reporter, luciferase luminescence, 18-24 h; Potency, µM (titrated, usually from 46 µM), most hits filed as inhibitors; hit rate 2.1% among 360,000; AID 504444; also: nearly all actives have a fitted effect of over 60% in size
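Cells were seeded and rested 2 h, then exposed to compounds for 18-24 h. CellTiter-Fluor was read first as a viability measure. BugLite was added 15 min before the final luminescent read of ARE-luciferase activity in A549 cells.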
KB-3-1 tox: KB-3-1 parental cell cytotoxicity; hit rate 1.4% among 400,000; KB-3-1 viability, CellTiter-Glo ATP luminescence, 72 h; Potency, µM (top dose mostly 46.1 µM), actives largely listed as cytotoxic; also: nearly all actives have a fitted effect of over 60% in size
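KB-3-1 parental drug-naive adenocarcinoma cells in DMEM/10% FBS, incubated 72 h at 37 C with pin-transferred compounds across a concentration series. Viability by CellTiter-Glo luminescence; concentration-response curves fitted after normalization.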
PI4K2A inh: inhibitors of human PI4K2A; Q9BTU6; purified PI4K2A, ADP-Glo luminescence, 1 h; stronger effect = lower value; activity change, negative = inhibition, % at 76.9 µM; hit rate 0.13% among 420,000; AID 1346378; in the data active = activity change below about -50%; inconclusive = mostly about -30% to -49%
Target sequence (Q9BTU6 whole entry, looked up): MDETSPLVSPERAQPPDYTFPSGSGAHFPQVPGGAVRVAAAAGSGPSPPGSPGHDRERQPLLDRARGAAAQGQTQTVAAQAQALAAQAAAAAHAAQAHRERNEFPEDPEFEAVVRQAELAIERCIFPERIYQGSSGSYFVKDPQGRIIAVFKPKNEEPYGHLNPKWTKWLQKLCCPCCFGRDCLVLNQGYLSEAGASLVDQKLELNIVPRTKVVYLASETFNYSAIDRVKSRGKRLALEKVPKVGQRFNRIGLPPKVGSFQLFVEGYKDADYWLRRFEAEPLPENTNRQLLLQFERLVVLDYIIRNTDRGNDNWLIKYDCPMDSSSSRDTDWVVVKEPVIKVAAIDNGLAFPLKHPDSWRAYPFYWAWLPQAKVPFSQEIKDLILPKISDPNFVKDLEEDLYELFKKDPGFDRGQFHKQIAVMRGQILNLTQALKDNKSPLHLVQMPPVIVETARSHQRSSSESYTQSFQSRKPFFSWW
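In this quantitative HTS, ADP production by PI4K2A was quantified luminescently after 1 h at ambient temperature; 100 microM adenosine served as plate-quality control.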
A549 tox: counter-screen for Nrf2 inhibitors: cytotoxicity in A549 cells; A549 ARE-Fluc cells, CellTiter-Fluor viability, 18-24 h; hit rate 0.16% among 390,000; Potency, µM (highest dose often 46 µM), hits mostly inhibitors; AID 504648
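Cytotoxicity counterscreen: CellTiter-Fluor fluorescence was measured in A549 ARE_Fluc cells after 18-24 h of compound exposure in a concentration series. The subsequent BugLite luminescent read reports ARE-luciferase activity.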
Giardia kill: kills Giardia lamblia | Giardia lamblia trophozoite viability | activity change, % at 7.66 µM, hits read low | hit rate 0.15% among 340,000 | AID 540267; in the data active = activity change below about -80%; inconclusive = between about -30% and that limit;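 also: parasites exposed to compound for two days anaerobically before the ATP read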
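Luminescence from cellular ATP indicates surviving trophozoites (100 cells/well) following 48 hrs anaerobic compound treatment at 37 deg C; signal develops 15-30 min at room temperature.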
Hits are given with their value; - = inactive; ? = inconclusive; . = no result shown; ! = a repeat was not active. Unless noted, calls follow the shape of the dose curve; as a rule, active = well fitted curve in the direction sought with a large enough effect; inconclusive = small, poorly fitted or top-dose-only effect, or another doubt; inactive = no such curve, though single readings can be large; an effect the other way counts as inactive or inconclusive.

SMILES | KB-V1 cytotox | Nrf2 inh | KB-3-1 tox | PI4K2A inh | A549 tox | Giardia kill
CCCCS(=O)CC(O)COc1ccc(C(C)(C)C)cc1 (stereo not drawn) | 21µM | ? | - | - | - | -
COC[C@H]1CCCN1c1ccc2c(c1)O[C@H]1CCN(C1)S2(=O)=O | . | . | . | - | . | .
COc1ccc(N/C=C(\C#N)c2nc3ccccc3n2C)c(OC)c1 | 20.6µM | - | - | - | . | -
NN=C1c2cc(S(=O)(=O)NCCO)ccc2-c2ccc(S(=O)(=O)NCCO)cc21 | - | - | ? | . | - | -
CC(C)(C)NC(=O)NC(=O)CN1CCN(C(c2ccccc2)c2ccccc2)CC1 | 21µM | - | - | - | - | -
COc1ccc(NC(=O)N2CCN(c3nc(-c4cccc(OC)c4)cs3)CC2)cc1 | 11.6µM | ? | ? | - | - | -
COc1ccc(CCNC(=O)c2cc3c(s2)-c2c(C)cccc2OC3)c(OC)c1 | - | 20.6µM | - | - | - | .
COc1cc(OC)cc(C(=O)NCCN2C(=O)C3C4C=CC(C4)C3C2=O)c1 (stereo not drawn) | . | . | . | - | . | .
Cc1ccc(C)c(S(=O)(=O)NCc2ccc(C(=O)NCc3ccco3)cc2)c1 | - | - | - | - | - | -
C/C(N)=C(/C#N)C(=O)CSc1nc2scc(-c3ccccc3)c2c(=O)n1C | - | 15µM | ? | - | - | -
CCc1ccc(Cn2c(=O)n(Cc3ccc(C(=O)NCCCOC)cc3)c(=O)c3ccccc32)cc1 | . | . | . | - | . | .
COc1cc(NC(=O)c2[nH]c(C)c(C(C)=O)c2C)c(OC)cc1Cl | . | . | . | - | . | .
COc1cc(-c2c(-c3ccc4c(c3)OCO4)noc2-c2ccsc2)cc(OC)c1OC | - | . | - | . | . | .
Clc1ccc(Nc2c3c(nc4ncnn24)CCC3)cc1 | 7.3µM | - | - | - | - | -
CCc1ccc(NC(=O)CSC2=C(C#N)C(c3ccco3)C3=C(CCCC3=O)N2)cc1 (stereo not drawn) | ? | - | ? | - | - | -
CC(C)(C)NC(=O)NC(=O)CN1CCN(Cc2ccccc2)CC1 | - | - | - | - | - | -
CCN(CC)c1ccc(/C=N/N2CCN(Cc3cccc4ccccc34)CC2)c(O)c1 | 16µM | . | - | - | - | -
CC(Sc1nc2ccccc2c(=O)n1C)C(=O)N(C)C1CCCCC1 (stereo not drawn) | 5.8µM | 18µM | ? | - | - | -
COc1ccc(CNC(=S)N2CCN(Cc3ccccc3)CC2)cc1 | 16µM | - | - | - | - | -
CCC(=NCc1ccco1)c1c(C(F)(F)F)[nH]n(-c2nc3ccccc3s2)c1=O | 21µM | - | - | - | - | -
COc1ccc2c(c1)C(C)=CC(C)(C)N2S(=O)(=O)c1ccc(Br)cc1 | 3.3µM | ? | 4.1µM | - | - | -
CCCC1C2CN(C(C)C)CC=C2C(C#N)=C(N)C1(C#N)C#N (stereo not drawn) | ? | 6.51µM | - | - | ? | -
CCCC1=Nc2cc(C(=O)NCC(C)c3ccccc3)ccc2Sc2ccccc21 (stereo not drawn) | ? | ? | ? | - | - | .
CN(C)S(=O)(=O)c1ccc(-c2csc(N/N=C/c3ccc(O)cc3)n2)cc1 | 15µM | - | 21µM | - | ? | -
O=S(=O)(c1cccc(Cl)c1)N1CCN(c2nc(-c3cccs3)nc3ccccc23)CC1 | - | ? | ? | . | - | -
SMILES | KB-V1 cytotox | Nrf2 inh | KB-3-1 tox | PI4K2A inh | A549 tox | Giardia kill
Cc1ccccc1-n1c(C)nnc1SCC(=O)N1CCc2ccccc2C1 | 6.5µM | - | - | - | - | -
Cc1cnc(NC(=O)CSc2ncc(-c3ccccc3)n2Cc2ccco2)s1 | 20.6µM | ? | - | - | - | -
CCOC(=O)N1CCN(c2ncc3c(n2)CC(c2ccc(OC)c(OC)c2)CC3=O)CC1 (stereo not drawn) | 4.1µM | ? | ? | - | - | .
N#Cc1cc(C#N)c(N2CCN(c3cccc(Cl)n3)CC2)nc1N | 18µM | . | - | - | - | -
O=C1C(=Cc2ccco2)CCC1=Cc1ccco1 | - | - | - | -59 | ? | -
COc1cccc(-n2nnc3c(=O)n(Cc4ccc(Cl)cc4)cnc32)c1 | 15µM | - | - | - | - | -
CCC1CN(C(=O)NCc2ccccc2)c2cc(C)ccc2O1 (stereo not drawn) | - | ? | - | - | ? | -
O=C(c1cccnc1)N1N=C(c2cccs2)CC1c1ccc(F)cc1 (stereo not drawn) | ? | - | - | - | - | -
Oc1ccc(/C=N/NC(=S)Nc2cccnc2)cc1O | - | - | - | - | - | -
O=C(c1cc(C2CC2)nn1-c1ccccc1)N1CCN(c2ccccn2)CC1 | ? | ? | - | - | - | -
COc1cccc(NC(=O)Nc2c(-c3ccc(C(F)(F)F)cc3)nc3ncccn23)c1 | . | . | . | - | . | .
CCc1ccc(N=C2NC(=O)/C(=C/c3cc(OC)c(O)c(OC)c3)S2)cc1 | ? | - | - | - | - | -
